mIDH1 inhibitor: qHTS for Inhibitors of mutant isocitrate dehydrogenase 1 (IDH1): qHTS; Isocitrate dehydrogenase [NADP] cytoplasmic (Homo sapiens), O75874; IDH1-R132H enzyme, NADPH consumption, diaphorase/resazurin fluorescence; Potency, µM (top dose mostly 76.6 µM), without a hit: at the highest dose activity change, negative = inhibition, hits mostly inhibitors; 0.093% of 390,000 active; further: potency means the concentration at half of the fitted maximal effect; on the % scale 0 is the no-effect control and ±100 the full control effect; nearly all actives have a fitted effect of over 65% in size
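IDH1-R132H (0.5 ug/mL) preincubated 30 min with compound, then NADPH (0.016 mM) and alpha-KG (2 mM) added; 80 min at RT, pH 7.5. Remaining NADPH coupled via diaphorase/resazurin to fluorescence (540/590 nm); concentration-response curves normalized to no-enzyme control.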
LDHA block: qHTS assay for inhibitors of human lactate dehydrogenase; L-lactate dehydrogenase A chain (Homo sapiens), P00338; purified LDHA, NADH/diaphorase-resazurin fluorescence; active compounds read low; activity change, % (values are at about 110 or 230 µM); 0.15% of 480,000 active; AID 1347041, 2019; in the data active means activity change below about -30%; inconclusive means mostly about -25% to -30%;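 further: plate controls were DMSO wells for no effect and wells without enzyme for full effect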
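Human LDH5 at 2 nM final in Tris HCl pH 7.4 with 0.06 mM NADH and 0.2 mM pyruvate, reacted 5 minutes at room temperature. Remaining NADH coupled via diaphorase/resazurin; resorufin fluorescence read at 0 and 20 minutes, normalized to enzyme-free and DMSO wells.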
GLP1R inv ag: qHTS of GLP-1 Receptor Inverse Agonists (Inhibition Mode) | AID 624417, 2012 | 1.6% of 410,000 active | HEK293 GLP-1R CRE-luciferase, luminescence, 24 h; GLP-1R form is constitutively active | Glucagon-like peptide 1 receptor (Homo sapiens), P43220 | Potency, µM (doses to about 38.3 µM), for inactives: top-dose activity change, negative = inhibition, most hits filed as inhibitors; further: potency means the concentration at half of the fitted maximal effect; on the % scale 0 is the no-effect control and ±100 the full control effect; nearly all actives have a fitted effect of over 55% in size
Target sequence (P43220 whole entry, looked up): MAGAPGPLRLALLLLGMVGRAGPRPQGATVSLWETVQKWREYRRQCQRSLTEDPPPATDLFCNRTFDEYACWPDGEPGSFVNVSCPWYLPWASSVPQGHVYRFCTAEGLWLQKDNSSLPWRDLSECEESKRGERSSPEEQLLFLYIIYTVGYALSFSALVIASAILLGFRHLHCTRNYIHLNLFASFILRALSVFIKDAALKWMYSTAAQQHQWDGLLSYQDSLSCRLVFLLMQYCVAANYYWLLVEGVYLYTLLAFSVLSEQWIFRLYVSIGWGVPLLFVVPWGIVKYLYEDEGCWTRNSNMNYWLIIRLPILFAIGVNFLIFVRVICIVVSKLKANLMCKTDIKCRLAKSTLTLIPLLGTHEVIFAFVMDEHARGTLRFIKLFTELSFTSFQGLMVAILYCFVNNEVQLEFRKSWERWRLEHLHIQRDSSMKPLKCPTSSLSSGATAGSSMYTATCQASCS
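Inverse agonists were sought by their lowering of basal cAMP reporter luciferase output in HEK293 cells stably carrying constitutively active human GLP-1R, after 24 h compound treatment.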
PTHR1 ag: qHTS for PTHR1 Agonists: Primary Screen. HEK293 GP2 PTHR1 cells, GloSensor cAMP luminescence, 1 h. 0.075% of 410,000 active. Potency, µM (titrated, usually from 115 µM), inactives show top-dose activation, hits mostly activators. Parathyroid hormone/parathyroid hormone-related peptide receptor (Homo sapiens), Q03431. AID 743266, 2014; further: potency means the concentration at half of the fitted maximal effect; nearly all actives have a fitted effect of over 55% in size
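HEK-293-derived GP2 cells expressing PTHR1 and a GloSensor cAMP reporter, 3,000/well, plated overnight, given luciferin plus IBMX (each 0.5 mM as added) for 1 h at 37 °C, then compound for 1 h at 37 °C. Luminescence was read after 15 min at room temperature.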
GLP1R cytotox: qHTS of GLP-1 Receptor Inverse Agonists: Cytotox Screen. AID 624418, 2012. 0.13% of 410,000 active. Potency, µM (doses to about 38.3 µM), without a hit: at the highest dose activity change, negative = inhibition, most hits filed as inhibitors. HEK293 cAMP-luciferase reporter cells, luminescence, 24 h;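 further: loss of luciferase light is scored as toxicity; potency means the concentration at half of the fitted maximal effect; on the % scale 0 is the no-effect control and ±100 the full control effect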
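Compound-treated cells are incubated 24 hr at 37 deg C under 5% CO2 after a 12 hour attachment period, then luciferase detection reagent is added and luminescence is measured following 12 min at room temperature; lowered signal indicates toxicity.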
GLP1R ag: qHTS of GLP-1 Receptor Agonists. HEK293 GLP-1R CRE-luciferase, luminescence, 4-6 h; cells express a hypersensitive GLP-1R form. Potency, µM (titrated, usually from 45.6 µM), inactives show top-dose activation, usual class: activators. 0.007% of 380,000 active. AID 624172, 2012; further: potency means the concentration at half of the fitted maximal effect; % of control where 0% means no effect
* marks the source's active call; other numbers are inactive results; i = inactive; ? = inconclusive; . = no result shown; ! = repeats disagree; [ ] = remark or other dose. Compounds with a hit are over-represented: about 1.7% of the library has one in this group of screens. Unless noted, the call rests on the fitted dose curve; in most records, active means well fitted curve in the direction sought with a large enough effect; inconclusive means small, poorly fitted or top-dose-only effect, or another doubt; inactive means no such curve, though single readings can be large; an effect the other way counts as inactive or inconclusive.

SMILES | mIDH1 inhibitor | LDHA block | GLP1R inv ag | PTHR1 ag | GLP1R cytotox | GLP1R ag
NS(=O)(=O)c1ccc(CCNC(=O)c2cc(-c3ccc(Br)cc3)nc3ccccc23)cc1 | -2% | -4 | ? | -29% | 11µM* | -1%
CC(C)CNC(=S)N1CCN(C(c2ccccc2)c2ccccc2)CC1 | -3% | -11 | 2.8µM* | -11% | -11% | 3%
O=c1cnn([C@@H]2O[C@H](CO)[C@@H](O)[C@H]2O)c(=O)[nH]1 | -3% | -5 | 1µM* | 10% | 4% | -6%
COc1ccccc1CNC(=O)C1(NC(=O)Nc2ccc(C)cc2)CCCCC1 | -3% | -22 | 8.9µM* | i | -7% | -8%
Cc1ccc2c(c1)N(C(=O)Nc1cccc3c1CCCC3)CC(C)O2 (stereo unspecified) | 3% | 0 | 10µM* | -31% | 24% | .
Cc1ccc(NC(=O)N2CCCCCC2)cc1C | -13% | -4 | -5% | -17% | -15% | 8%
Clc1ccc(-c2nnc(CSc3nnc(-c4cccs4)n3Cc3ccccc3)o2)cc1 | -2% | -3 | 10µM* | -93% | -19% | -8%
Nc1ncc(-c2ccccc2)c(-c2ccc(OCc3ccccc3F)cc2O)n1 | . | 10 | . | . | . | .
CCOc1ccccc1NC(=O)c1ncoc1-c1cccc(C)c1 | . | -15 | . | . | . | .
CC(=O)Nc1c(-c2ccc(Cl)cc2)c(C)nn1-c1ccc(C(=O)NCc2cccnc2)cc1 | . | -2 | . | . | . | .
O=C(O)c1ccc(CNCc2ccc(Br)cc2)cc1 | . | 0 | . | . | . | .
CN1CCN(CCOc2ccc(C#N)cc2)CC1 | . | -9 | . | . | . | .
O=C(NC1CCCC1)c1cccc(Oc2ccccc2)c1 | 20% | 2 | 10µM* | -21% | -3% | 21%
COC(=O)c1cc2c(-c3ccccc3)cc3ccccn3c-2c1C(=O)OC | -1% | -5 | 7.9µM* | i | ? | 14%
C=CCN1CCN(c2nc3c(c(=O)[nH]c(=O)n3C)n2Cc2ccc(Cl)c(Cl)c2)CC1 | . | 3 | . | . | . | .
COc1ccc(OCC(O)CNC(C)c2ccccc2)cc1 (stereo unspecified) | -4% | -4 | -24% | i | 4% | 3%
Cc1ccc(OCCCCN2CCC(C)CC2)c(Br)c1 | 11% | -14 | 0% | -26% | ? | 9%
O=C(NCCCCc1ccccc1)c1cc(=O)[nH]c2ccccc12 | . | 4 | . | . | . | .
c1ccc(N2CCN(c3nc4cc5c(cc4s3)OCO5)CC2)cc1 | 3% | -7 | -19% | i | -11% | -6%
CC(=O)NNC(=O)CSc1nnc(-c2ccccc2)c(-c2ccccc2)n1 | 7% | 6 | 5% | -10% | 4% | 17%
COc1ccc(C2=Nc3ccccc3N(C(=O)c3ccc(C(F)(F)F)cc3)C2C(=O)NCc2ccccc2)cc1 (stereo unspecified) | . | -6 | 6.3µM* | -11% | 17% | .
COc1cc(/C=C/c2ccc3cccc(OC)c3n2)c(OC(C)=O)c([N+](=O)[O-])c1 | 8% | 0 | -24% | -13%[57.5 µM] | -26% | -17%
Cc1ccc(C2CC2/C(=N/O)c2ccc(F)cc2)cc1 (stereo unspecified) | 0% | -2 | 10µM* | -7% | -2% | 20%
Cn1c(/C=C/c2ccc(Br)cc2)c([N+](=O)[O-])c(=O)n(C)c1=O | 0% | -1 | 4.5µM* | -42% | ? | 0%
Cc1ccc(C)c(C(=O)OCC(=O)Nc2cccc(S(=O)(=O)N3CCCCC3)c2)c1 | 8% | 0 | 1.4µM* | -86% | -4% | -1%

Source: PubChem BioAssay (National Center for Advancing Translational Sciences (NCATS))
